# Test results as given in the supplement of paper PMC12282887.
# ± gives the standard deviation of the averaged measurements.
# Key:
# Assay in all cases: promoter activity interaction Z-score (Lux/OD deviation from empty-vector control); higher = stronger promoter induction by the compound
# [1] = system: E. coli BW25113 acrABp lux reporter
# Summary of the method: (§1)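 E. coli BW25113 luxCDABE reporter strains grew at 37°C in 40 µl LB Lennox in 384-well plates, with OD600 and luminescence read every 30 min for 12 h. After integration over 0–8 h for wild type or 1–9 h for deletion strains, wells under 10% of the median growth value were removed. Each score is the Z-transformed residual of growth-normalised luminescence fitted against a control.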
# [2] = system: E. coli BW25113 micFp lux reporter
# Summary of the method: as §1
# [3] = system: E. coli BW25113 ompFp lux reporter
# Summary of the method: as §1
# [4] = system: E. coli BW25113 robp lux reporter
# Summary of the method: as §1
# [5] = system: E. coli BW25113 soxSp lux reporter
# Summary of the method: as §1
# [6] = system: E. coli BW25113 tolCp lux reporter
# Summary of the method: as §1
# [7] = 0.47 µg/ml, genetic background: wild type
# [8] = 0.47 µg/ml, genetic background: ΔmarA
# [9] = 0.47 µg/ml, genetic background: Δrob
# [10] = 0.47 µg/ml, genetic background: ΔsoxS
# [11] = 0.93 µg/ml, genetic background: wild type
# [12] = 0.93 µg/ml, genetic background: ΔmarA
# [13] = 0.93 µg/ml, genetic background: Δrob
# [14] = 0.93 µg/ml, genetic background: ΔsoxS
# [15] = 1.9 µg/ml, genetic background: wild type
# [16] = 1.9 µg/ml, genetic background: ΔmarA
# [17] = 1.9 µg/ml, genetic background: Δrob
# [18] = 1.9 µg/ml, genetic background: ΔsoxS
# [19] = 3.7 µg/ml, genetic background: wild type
# [20] = 3.7 µg/ml, genetic background: ΔmarA
# [21] = 3.7 µg/ml, genetic background: Δrob
# [22] = 3.7 µg/ml, genetic background: ΔsoxS
smiles,measurement,setting,value
CC1(C)S[C@@H]2[C@H](NC(=O)Cc3ccccc3)C(=O)N2[C@H]1C(=O)O [Penicillin G],promoter activity interaction Z-score,[1]; [7],-0.119 ± 0.09
same,promoter activity interaction Z-score,[1]; [8],-0.131 ± 0.52
same,promoter activity interaction Z-score,[1]; [9],0.0104 ± 0.26
same,promoter activity interaction Z-score,[1]; [10],0.211 ± 0.039
same,promoter activity interaction Z-score,[1]; [11],-0.14 ± 0.13
same,promoter activity interaction Z-score,[1]; [12],0.592 ± 0.63
same,promoter activity interaction Z-score,[1]; [13],0.28 ± 0.04
same,promoter activity interaction Z-score,[1]; [14],0.575 ± 0.16
same,promoter activity interaction Z-score,[1]; [15],-0.0936 ± 0.033
same,promoter activity interaction Z-score,[1]; [16],0.128 ± 0.61
same,promoter activity interaction Z-score,[1]; [17],-0.00373 ± 0.015
same,promoter activity interaction Z-score,[1]; [18],0.229 ± 0.28
same,promoter activity interaction Z-score,[1]; [19],0.0671 ± 0.041
same,promoter activity interaction Z-score,[1]; [20],0.328 ± 0.92
same,promoter activity interaction Z-score,[1]; [21],0.156 ± 0.023
same,promoter activity interaction Z-score,[1]; [22],0.14 ± 0.13
same,promoter activity interaction Z-score,[2]; [7],-0.185 ± 0.12
same,promoter activity interaction Z-score,[2]; [8],-0.107 ± 0.0057
same,promoter activity interaction Z-score,[2]; [9],-0.126 ± 0.1
same,promoter activity interaction Z-score,[2]; [10],-0.069 ± 0.047
same,promoter activity interaction Z-score,[2]; [11],-0.247 ± 0.14
same,promoter activity interaction Z-score,[2]; [12],-0.0395 ± 0.093
same,promoter activity interaction Z-score,[2]; [13],-0.135 ± 0.1
same,promoter activity interaction Z-score,[2]; [14],0.069 ± 0.064
same,promoter activity interaction Z-score,[2]; [15],-0.228 ± 0.13
same,promoter activity interaction Z-score,[2]; [16],0.0369 ± 0.038
same,promoter activity interaction Z-score,[2]; [17],-0.142 ± 0.026
same,promoter activity interaction Z-score,[2]; [18],0.21 ± 0.0048
same,promoter activity interaction Z-score,[2]; [19],-0.333 ± 0.01
same,promoter activity interaction Z-score,[2]; [20],-0.118 ± 0.043
same,promoter activity interaction Z-score,[2]; [21],-0.11 ± 0.08
same,promoter activity interaction Z-score,[2]; [22],-0.156 ± 0.19
same,promoter activity interaction Z-score,[3]; [7],0.195 ± 0.027
same,promoter activity interaction Z-score,[3]; [8],-0.0479 ± 0.074
same,promoter activity interaction Z-score,[3]; [9],-0.032 ± 0.25
same,promoter activity interaction Z-score,[3]; [10],0.447 ± 0.11
same,promoter activity interaction Z-score,[3]; [11],0.206 ± 0.52
same,promoter activity interaction Z-score,[3]; [12],0.589 ± 0.67
same,promoter activity interaction Z-score,[3]; [13],0.432 ± 0.096
same,promoter activity interaction Z-score,[3]; [14],0.381 ± 0.3
same,promoter activity interaction Z-score,[3]; [15],-0.392 ± 0.093
same,promoter activity interaction Z-score,[3]; [16],0.0358 ± 0.0037
same,promoter activity interaction Z-score,[3]; [17],0.00513 ± 0.15
same,promoter activity interaction Z-score,[3]; [18],0.64 ± 0.076
same,promoter activity interaction Z-score,[3]; [19],0.719 ± 0.27
same,promoter activity interaction Z-score,[3]; [20],1.16 ± 0.19
same,promoter activity interaction Z-score,[3]; [21],1.35 ± 0.66
same,promoter activity interaction Z-score,[3]; [22],1.7 ± 0.7
same,promoter activity interaction Z-score,[4]; [7],0.349 ± 0.073
same,promoter activity interaction Z-score,[4]; [8],-0.4 ± 0.07
same,promoter activity interaction Z-score,[4]; [9],0.363 ± 0.43
same,promoter activity interaction Z-score,[4]; [10],0.277 ± 0.35
same,promoter activity interaction Z-score,[4]; [11],0.428 ± 0.22
same,promoter activity interaction Z-score,[4]; [12],0.187 ± 0.37
same,promoter activity interaction Z-score,[4]; [13],0.468 ± 0.14
same,promoter activity interaction Z-score,[4]; [14],1.15 ± 0.22
same,promoter activity interaction Z-score,[4]; [15],0.165 ± 0.58
same,promoter activity interaction Z-score,[4]; [16],0.313 ± 0.31
same,promoter activity interaction Z-score,[4]; [17],0.501 ± 0.075
same,promoter activity interaction Z-score,[4]; [18],1.21 ± 0.031
same,promoter activity interaction Z-score,[4]; [19],-0.01 ± 0.15
same,promoter activity interaction Z-score,[4]; [20],-0.105 ± 0.66
same,promoter activity interaction Z-score,[4]; [21],0.319 ± 0.12
same,promoter activity interaction Z-score,[4]; [22],0.575 ± 0.42
same,promoter activity interaction Z-score,[5]; [7],-0.0325 ± 0.0094
same,promoter activity interaction Z-score,[5]; [8],-0.123 ± 0.17
same,promoter activity interaction Z-score,[5]; [9],-0.201 ± 0.0035
same,promoter activity interaction Z-score,[5]; [10],0.0709 ± 0.024
same,promoter activity interaction Z-score,[5]; [11],-0.167 ± 0.16
same,promoter activity interaction Z-score,[5]; [12],0.103 ± 0.074
same,promoter activity interaction Z-score,[5]; [13],-0.163 ± 0.14
same,promoter activity interaction Z-score,[5]; [14],0.0504 ± 0.19
same,promoter activity interaction Z-score,[5]; [15],-0.132 ± 0.13
same,promoter activity interaction Z-score,[5]; [16],-0.0824 ± 0.12
same,promoter activity interaction Z-score,[5]; [17],-0.0996 ± 0.047
same,promoter activity interaction Z-score,[5]; [18],0.084 ± 0.14
same,promoter activity interaction Z-score,[5]; [19],-0.201 ± 0.12
same,promoter activity interaction Z-score,[5]; [20],0.0156 ± 0.13
same,promoter activity interaction Z-score,[5]; [21],-0.136 ± 0.17
same,promoter activity interaction Z-score,[5]; [22],-0.126 ± 0.39
same,promoter activity interaction Z-score,[6]; [7],-0.848 ± 1
same,promoter activity interaction Z-score,[6]; [8],-0.0171 ± 0.012
same,promoter activity interaction Z-score,[6]; [9],0.219 ± 0.5
same,promoter activity interaction Z-score,[6]; [10],0.375 ± 0.55
same,promoter activity interaction Z-score,[6]; [11],-0.35 ± 0.54
same,promoter activity interaction Z-score,[6]; [12],-0.485 ± 0.89
same,promoter activity interaction Z-score,[6]; [13],-0.163 ± 0.37
same,promoter activity interaction Z-score,[6]; [14],0.352 ± 0.23
same,promoter activity interaction Z-score,[6]; [15],-0.309 ± 1
same,promoter activity interaction Z-score,[6]; [16],-0.171 ± 0.9
same,promoter activity interaction Z-score,[6]; [17],-0.0507 ± 1.1
same,promoter activity interaction Z-score,[6]; [18],0.284 ± 0.24
same,promoter activity interaction Z-score,[6]; [19],-0.124 ± 0.38
same,promoter activity interaction Z-score,[6]; [20],-0.297 ± 0.25
same,promoter activity interaction Z-score,[6]; [21],-0.675 ± 1.1
same,promoter activity interaction Z-score,[6]; [22],0.109 ± 0.61
